# Reference: PubChem BioAssay AID591 (National Center for Advancing Translational Sciences (NCATS), 2007)
# Among all 59,000 compounds or so, about 60 (0.1%) were called active. No rule for the calls is given here. Only a selection was taken, and actives are over-represented in it overall.
# Test: qHTS Assay for Spectroscopic Profiling in A488 Spectral Region
# Settings: compound autofluorescence
# From the text: NIH Molecular Libraries Screening Centers Network [MLSCN]
# NIH Chemical Genomics Center [NCGC]
# Occasionally, the artifactual effect may originate from the compounds own spectral or other biophysical properties which generally tend to track its assay concentration. Pre-screening/profiling the library with respect to the compounds spectral properties should help one exclude false positives early on. While the most informative fluorescent profiling data set is obtained by performing a full excitation and emission scan of each well by using a monochromator-based plate reader, such an approach is practical only on a very limited scale as scanning each well requires long time. An alternative approach, applied here, is to perform plate reader scans using selected excitation and emission wavelength pairs to generate a multidimensional relational database that correlates compound concentration and the respective relative fluorescence intensity at a given wavelength set. A standard curve of Alexa 488 (A488) present on each plate as six-point concentration series, was used to compute a normalized fluorescence response, termed dye-equivalent concentration, for each compound at each concentration.
# NCGC Assay Protocol Summary:
# 100 mM Tris buffer, pH 8.0
# The wells in columns 1 through 4 of a Kalypsys polypropylene 1536-well compound plate were filled with standard solutions of fluorophore corresponding to the spectral region of interest. Solutions of A488 were placed in the following wells: Y1, Z1: 3 mM, Y2, Z2: 300 uM, Y3, Z3: 30 uM, Y4, Z4: zero (DMSO), AA1, AB1: 3 uM, AA2, AB2: 900 nM, AA3, AB3: 300 nM, AA4, AB4: zero (DMSO).
# Six uL of buffer were dispensed to 1536-well Greiner black plates. Compounds and dye standards (23 nL) were transferred via Kalypsys PinTool. The plates were incubated for 15 min at room temperature, and then read on ViewLux (Perkin-Elmer) High-throughput CCD imager using 480 nm and 540 nm excitation and emission filter set.
# Keywords: NIH Roadmap, MLSCN, MLI, MLSMR, qHTS, NCGC, A488, A-488, Fluorescent Profiling.
# [1] = max dye equivalency: Compound Type: qHTS ECL - SigmaAldrich, hits give high values unless noted, outcome: dye equivalency, Compound Type: qHTS ECL - MLSMR unless noted
smiles,measurement,setting,value
CCCOP(=O)(c1ccc(N(C)C)cc1)C(O)c1cc(OC)c(OC)c(OC)c1 (stereo not given),outcome,[1],"inactive [dye equivalency, Compound Type: qHTS ECL - DPISMR]"
COc1ccccc1-c1nc(NCc2cccs2)c2ccccc2n1,outcome,[1],"inactive [dye equivalency, Compound Type: qHTS ECL - Pharmacopeia]"
CC(=O)N1CCC(C(=O)Nc2nc(-c3ccccc3)ns2)CC1,outcome,[1],"inactive [dye equivalency, Compound Type: qHTS ECL - DPISMR]"
N#Cc1cccc(-c2ccc3ncnc(NCc4cccs4)c3c2)c1,outcome,[1],"inactive [dye equivalency, Compound Type: qHTS ECL - Pharmacopeia]"
COc1ncc2nc(-c3ccc(Cl)cc3)c(=O)n(-c3ccccc3)c2n1,outcome,[1],"inactive [dye equivalency, Compound Type: qHTS ECL - Pharmacopeia]"
COc1ccc2c3c(c(=O)oc2c1OCC(=O)C(C)(C)C)CCCC3,outcome,[1],"inactive [dye equivalency, Compound Type: qHTS ECL - DPISMR]"
CCOc1ccccc1-n1c(SCC(=O)N2CCCC2)nnc1-c1ccoc1C,outcome,[1],inactive
CCOC(=O)N1CCC(NC(=O)CN2C(=O)COc3ccc(C(C)(C)C)cc32)CC1,outcome,[1],"inactive [dye equivalency, Compound Type: qHTS ECL - DPISMR]"
CC1(C)CC(=O)C=C(NCc2ccncc2)C1,outcome,[1],inactive
Oc1ccc2ccccc2c1C=NCc1c(O)ccc2ccccc12,outcome,[1],"inactive [dye equivalency, Compound Type: qHTS ECL - NCI]"
COc1cccc(NS(=O)(=O)c2ccc3[nH]cc(C(=O)NCCCOC(C)C)c(=O)c3c2)c1,outcome,[1],inactive
O=c1c2c(nc3n1CCCCC3)sc1c(O)cccc12,outcome,[1],inactive
O=C(CN1CCN(c2ccc(F)cc2)CC1)Nc1cccc(C(F)(F)F)c1,outcome,[1],"inactive [dye equivalency, Compound Type: qHTS ECL - DPISMR]"
CCc1c(C)nc(N)n2c(SCC(=O)N3CCN(c4ccccc4)CC3)nnc12,outcome,[1],inactive
O=C(Nc1cccc(F)c1)N1CCC2(CC1)CCN(S(=O)(=O)c1ccccc1)CC2,outcome,[1],"inactive [dye equivalency, Compound Type: qHTS ECL - Pharmacopeia]"
COc1ccc(-c2nnc(SCC(=O)c3ccco3)n2-c2ccccc2)cc1,outcome,[1],inactive
CCn1c(SCC(=O)NCC2CCCO2)nc2cc(S(=O)(=O)N3CCCCC3)ccc21 (stereo not given),outcome,[1],inactive
O=c1c(-c2cccs2)nc2cnc(Oc3ccccc3)nc2n1-c1ccccc1,outcome,[1],"inactive [dye equivalency, Compound Type: qHTS ECL - Pharmacopeia]"
COCCn1c(=O)c(-c2cccc(F)c2)nc2cncnc21,outcome,[1],"inactive [dye equivalency, Compound Type: qHTS ECL - Pharmacopeia]"
CCCn1c(SCC(N)=O)nnc1C(C)C,outcome,[1],inactive
C=CCNC(=O)CCCC(=O)NCC=C,outcome,[1],"inactive [dye equivalency, Compound Type: qHTS ECL - DPISMR]"
CN1CCN2c3ccccc3Cc3ccccc3[C@@H]2C1,outcome,"dye equivalency, Compound Type: qHTS ECL - Prestwick",inactive
same,outcome,"dye equivalency, Compound Type: qHTS ECL - SigmaAldrich",inactive
CSc1nc(O)c(Cc2ccccc2)c(=O)[nH]1,outcome,[1],inactive
O=C(Cn1c(-c2ccc(Cl)cc2)noc1=O)N1CCN(c2ccccc2F)CC1,outcome,[1],inactive
CCN(Cc1cc2cc(C)ccc2[nH]c1=O)S(=O)(=O)c1ccccc1,outcome,[1],inactive
CCCCOc1ccc(Cl)cc1CSc1nncn1N,outcome,[1],"inactive [dye equivalency, Compound Type: qHTS ECL - DPISMR]"
O=c1cc(-c2ccccc2)[nH]c2nc(Cl)ccc12,outcome,[1],"inactive [dye equivalency, Compound Type: qHTS ECL - SigmaAldrich]"
CN(C)c1cc2c(Nc3ccc4c(cnn4Cc4ccccc4)c3)ncnc2cn1,outcome,[1],"inactive [dye equivalency, Compound Type: qHTS ECL - SigmaAldrich]"
CC(C)NC(=O)N1CC[C@@]2(CCCN(C(=O)c3ccco3)C2)C1,outcome,[1],"inactive [dye equivalency, Compound Type: qHTS ECL - Pharmacopeia]"
O=C(CSc1nnc(-c2ccncc2)n1C1CCCCC1)Nc1ccccc1,outcome,[1],inactive
Cc1noc(C)c1C(=O)OCC(=O)/C=C1\N(C)c2ccccc2C1(C)C,outcome,[1],inactive
CC[C@H](c1ccccc1)c1cc(C(C)(C)C)cc(C(C)(C)C)c1O,outcome,[1],"inactive [dye equivalency, Compound Type: qHTS ECL - NCI]"
CC(C)NC(=O)N1CCC2(CC1)CCN(C(=O)c1cccn1C)CC2,outcome,[1],"inactive [dye equivalency, Compound Type: qHTS ECL - Pharmacopeia]"
CCOC(=O)c1[nH]c2ccccc2c1N=C(C)N(CC)CC,outcome,[1],inactive
COCCNc1cc(-c2c(C)noc2C)ncn1,outcome,[1],"inactive [dye equivalency, Compound Type: qHTS ECL - Pharmacopeia]"
ClC(Cl)(Cl)C(N1CCN(c2ccccc2)CC1)N1CCN(c2ccccc2)CC1,outcome,[1],"inactive [dye equivalency, Compound Type: qHTS ECL - NCI]"
CCC(=O)Nc1ccc(C(=O)Nc2ccc3c(c2)C(=O)N(CC2CCCO2)C3=O)cc1 (stereo not given),outcome,[1],"inactive [dye equivalency, Compound Type: qHTS ECL - DPISMR]"
CC(=NC1CCN(Cc2ccccc2)CC1)c1c(O)[nH]c(=O)[nH]c1=O,outcome,[1],"inactive [dye equivalency, Compound Type: qHTS ECL - DPISMR]"
Cc1cc(C)c2c(c1)c(C)cc1nnc(SCC(=O)NCc3ccco3)n12,outcome,[1],inactive
c1cnc(NC2C3CC4CC(C3)CC2C4)nc1 (stereo not given),outcome,[1],inactive
Clc1ccccc1-c1cc(NCCN2CCOCC2)ncn1,outcome,[1],"inactive [dye equivalency, Compound Type: qHTS ECL - Pharmacopeia]"
Cc1nnc(C)n1/N=C/c1ccc(C(C)C)cc1,outcome,[1],inactive
COc1ccc(-c2nc3cnc(N(C)C)nc3n(Cc3cccs3)c2=O)cc1,outcome,[1],"inactive [dye equivalency, Compound Type: qHTS ECL - Pharmacopeia]"
COc1ccc(OCC(=O)OCC(=O)Nc2ccc(S(=O)(=O)N3CCCCC3)cc2)cc1,outcome,[1],inactive
